The source of these data is PubChem BioAssay AID1490 (National Center for Advancing Translational Sciences (NCATS), 2009).

Screen size: about 310,000 compounds; about 11,000 (3.5%) were called active. Not shown: some 4% with an inconclusive outcome. This is one part of a sample in which actives are shown more often than they occur. The call rests on the fitted dose curve; in most records, active means well fitted inhibition curve with a large enough effect; inconclusive means small, poorly fitted or top-dose-only effect, or another doubt; inactive means no such curve, though single readings can be large or run the other way.
Potency means the concentration at half of the fitted maximal effect.

In this assay the target is 4'-phosphopantetheinyl transferase ffp (Bacillus subtilis) (UniProt Q9F4F7). The assay is described as follows: qHTS Assay for Inhibitors of Bacillus subtilis Sfp phosphopantetheinyl transferase (PPTase).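 Further: the enzyme is Sfp with the accession as filed and its product quenches rhodamine fluorescence.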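 On largest response in the series, negative = inhibition: 0% = enzyme reaction without inhibitor and -100% = no enzyme wells.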 The following applies: Biochemical Sfp PPTase activity. Summed up:
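After 15 min at room temperature with compound, 15 nM Sfp received 5 uM rhodamine-CoA plus 12.5 uM BHQ-2-ybbR (50 mM Hepes pH 7.6, 10 mM MgCl2). Rate came from the fluorescence difference over 30 min, ex 525/em 598 nm.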
For orientation: In qHTS, concentration-response curves come from the screen itself.
In the case of `CC(CC(=O)N1CCN(c2ccccc2)CC1)S(=O)(=O)c1ccc2c(c1)NC(=O)CS2` (centres undefined), the largest response in the series, negative = inhibition is 13.4% (inactive). Turning to `CCOc1ccc2nc(NCCNS(=O)(=O)c3ccccc3)c(C#N)cc2c1`, the Potency is 79.4 µM (active). On to `CSc1nc2ccc(S(=O)(=O)N3CCc4ccccc43)cc2s1`, for which the largest response in the series, negative = inhibition was 7.95% (inactive). Turning to `CCN(CC)c1ccc2cc(C(N)=O)/c(=N\NC(=O)c3ccncc3)oc2c1`, the largest response in the series, negative = inhibition is -4.99% (inactive). As to `CCOC(=O)c1sc(=S)n(-c2cccc(OC)c2)c1N`, the Potency is 39.8 µM (active). With `O=C(Nc1ccccc1C(=O)Nc1ccncc1)c1ccc([N+](=O)[O-])cc1`, the largest response in the series, negative = inhibition is 4.06% (inactive). As to `Cc1cccc(N2CCN(S(=O)(=O)c3ccc(-c4cc(C)no4)s3)CC2C)c1` (centres undefined), the largest response in the series, negative = inhibition was 13.1% (inactive). Turning to `CCOC(=O)C1=C(CN2CCCCCC2)NC(=O)NC1c1cccc([N+](=O)[O-])c1` (centres undefined), the Potency was 89.1 µM (active). `Cc1ccc(C)c(S(=O)(=O)N2CCCOC2CNC(=O)C(=O)NC2CCCCC2)c1` (centres undefined): the largest response in the series, negative = inhibition is 11.5% (inactive). Still for that read-out and setting: then `O=C(NC(=S)Nc1ccc(Cl)cc1Cl)C1CC1`, with 8.51% (inactive). `COc1ccc(OC)c(CCNC(=O)CCn2ccc3cc(S(=O)(=O)N4CCCC4)ccc32)c1`: the largest response in the series, negative = inhibition was 4.91% (inactive). Same read-out and setting: then `CCOC(=O)c1ccc(NC(=O)c2cccnc2)cc1`, with 10.5% (inactive); and `Cc1cc(C)cc(Oc2c(C(F)(F)F)oc3cc(OCC(=O)O)ccc3c2=O)c1`, with 5.59% (inactive); and `O=C(Nc1ccccc1Cl)Nn1cnnc1`, with 10.7% (inactive). Turning to `Cc1ccc(Cn2c(C)nc3c(c2=O)c2nc4ccccc4nc2n3Cc2ccco2)cc1`, the largest response in the series, negative = inhibition was 18.1% (inactive). On to `Cc1ccc(S(=O)(=O)c2c[nH]c3ccc(C)cc3c2=O)cc1`, for which the largest response in the series, negative = inhibition was 18.3% (inactive).

As to `Nc1cc(N2CCCCCC2)c2nonc2c1[N+](=O)[O-]`, the largest response in the series, negative = inhibition is 12.7% (inactive).

For the compound `CCOc1ccc(-n2c(N)c(C(=O)NCC3CCCO3)sc2=S)cc1` (centres undefined), the Potency was 50.1 µM (active). On to `Cc1ccc(S(=O)(=O)N(C)C)cc1NC(=O)c1ccccc1Br`, for which the largest response in the series, negative = inhibition is 14% (inactive). In the case of `O=C(CN1CCN(Cc2ccccc2)CC1)Nc1ccc(F)c(F)c1`, the Potency is 56.2 µM (active). As for `CCn1c(SCc2ccccc2)nc2c(c1=O)SCC2`, the largest response in the series, negative = inhibition is 11.2% (inactive). Consider `COc1ccc(N(CC(=O)NCC2CCCO2)C(=O)CCC(=O)Nc2nccs2)c(OC)c1` (centres undefined), for which the largest response in the series, negative = inhibition was 26.6% (inactive).

Consider `CC1=C(C)CC2C(=O)N(c3cccc4ccccc34)C(=O)C2C1` (centres undefined), for which the Potency was 39.8 µM (active). In the case of `CCN1/C(=C/c2ccc3ccc(C)cc3[n+]2CC)Sc2ccccc21`, the largest response in the series, negative = inhibition is -8.02% (inactive).
